± gives the uncertainty stated by the source.

One assay has as its system FLX1. The experiment in a line: cell viability z-score within plate (CellTiter-Glo), mean of 3 biological replicates; higher = higher viability relative to plate (less growth inhibition). Conditions: 2 µM; time (hr): 120. On the procedure: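 FLX1 fibrolamellar carcinoma cells (DNAJB1-PRKACA fusion), 600 cells/well in 384-well plates, treated with a Selleck kinase inhibitor library (L1200) at 2 uM for 5 days (120 hr); viability by CellTiter-Glo. A z-score was computed within each plate and averaged over three biological replicates.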
Background: Cellular ATP, detected with luciferase, serves as a proxy for viable cell number.

Assay [1] deals with FLX1 + dox-induced PRKAR1A G325D. In words: difference in log2 fold change of viability vs plate median (dox-induced PRKAR1A G325D minus uninduced); higher = compound less effective when PKA is inhibited. Particulars: concentration: not stated (2 or 5 uM); 5 days. As for the experimental part: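 For each plate a log2 fold change vs the plate median was derived, and the values without dox were subtracted from those with dox, averaged over three biological replicates.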

For the compound `Cc1cc(Nc2nc(N[C@@H](C)c3ncc(F)cn3)ncc2Cl)[nH]n1`, the “cell viability z-score within plate” value in the assay with FLX1 was -0.166 ± 0.46. In addition, the “difference in log2 fold change of viability” value (shortened to “difference in log2 fold change”) in assay [1] is -1.58.
The like results for `COc1cc2ncnc(Nc3ccc(F)c(Cl)c3)c2cc1NC(=O)/C=C/CN1CCCCC1` were, in that order, 0.26 ± 0.81 and -0.0217.
The corresponding values for `O=C(Nc1c[nH]nc1-c1nc2ccc(CN3CCOCC3)cc2[nH]1)NC1CC1` are 0.178 ± 0.39 and 0.115.
`COc1cc2ncnc(Nc3ccc(Cl)cc3F)c2cc1OC`: the “cell viability z-score within plate” value in the assay on FLX1 came to 1.18 ± 0.67. Further, in assay [1], the “difference in log2 fold change” value is -0.233.
The like results for `CC(C)CCN1c2nc(Nc3cc(F)c(O)c(F)c3)ncc2N(C)C(=O)C1C` (stereo not given) were, in that order, -0.812 ± 0.59 and -0.074.
The corresponding values for `CN(C)Cc1cccc(N/C(=C2\C(=O)Nc3cc(C(N)=O)ccc32)c2ccccc2)c1` are -0.208 ± 0.31 and -0.409.
The like results for `CS(=O)(=O)N1CCc2c(-c3cnc(N)nc3)nc(N3CCOCC3)nc21` were, in that order, 0.617 ± 0.29 and 0.207.
On to `O=c1sn(-c2cccc3ccccc23)c(=O)n1Cc1ccccc1` [Tideglusib], for which the “cell viability z-score within plate” value in the assay on FLX1 was -2.63 ± 1.1. The “difference in log2 fold change” value in assay [1] was determined as 1.01.
`Cn1cnc2c(F)c(Nc3ccc(Br)cc3F)c(C(=O)NOCCO)cc21`: in the assay with FLX1, the “cell viability z-score within plate” value was -0.254 ± 0.15. Further, the “difference in log2 fold change” value in assay [1] was -1.09.
The corresponding values for `CCOc1cc(C(=O)N2CCC(N3CCN(C)CC3)CC2)ccc1Nc1ncc2c(n1)N(C1CCCC1)c1ccccc1C(=O)N2C` are 0.444 ± 0.17 and 0.00328.
The corresponding values for `Cc1nc(Nc2n[nH]c3c2CN(C(=O)N[C@H](CN(C)C)c2ccccc2)C3(C)C)c2sccc2n1` are 1.12 ± 0.47 and 0.871.
With `O=C(NC(NC(=S)Nc1ccc(F)c([N+](=O)[O-])c1)C(Cl)(Cl)Cl)C(c1ccccc1)c1ccccc1` (stereo not given), the “cell viability z-score within plate” value in the assay with FLX1 was 0.309 ± 0.51. In addition, the “difference in log2 fold change” value in assay [1] stood at 0.101.
The corresponding values for `COc1cccc(-c2cc(=O)c3ccccc3o2)c1N` are 0.538 ± 0.2 and -0.103.
Regarding `C=CC(=O)Nc1cccc(Sc2nc(Nc3ccc(N4CCN(C)CC4)cc3)ncc2Cl)c1`, in the assay on FLX1, the “cell viability z-score within plate” value was 0.081 ± 0.26. The “difference in log2 fold change” value in assay [1] worked out at 0.0442.
Turning to `O=c1cc(N2CCOCC2)oc2c(-c3ccccc3)cccc12`, in the assay with FLX1, the “cell viability z-score within plate” value was found to be 0.828 ± 0.37. Besides, the “difference in log2 fold change” value in assay [1] stood at 0.224.
On to `COc1ccc(-c2ccc3ncc4c(c3c2)n(-c2ccc(N3CCNCC3)c(C(F)(F)F)c2)c(=O)n4C)cn1`, for which the “cell viability z-score within plate” value with FLX1 was found to be 0.514 ± 0.38. For the same compound, the “difference in log2 fold change” value in assay [1] was 0.174.
The like results for `Cc1cc(O)c2c(c1)C(=O)c1cccc(O)c1C2=O` [Chrysophanic Acid] were, in that order, 0.539 ± 0.3 and 0.0332.
The corresponding values for `CO[C@H]1C[C@@H]2CC[C@@H](C)[C@@](O)(O2)C(=O)C(=O)N2CCCC[C@H]2C(=O)O[C@H]([C@H](C)C[C@@H]2CC[C@H](n3cnnn3)[C@H](OC)C2)CC(=O)[C@H](C)/C=C(\C)[C@@H](O)[C@@H](OC)C(=O)[C@H](C)C[C@H](C)/C=C/C=C/C=C/1C` [Zotarolimus(ABT-578)] are 0.264 ± 0.45 and 0.358.
`C#Cc1cccc(Nc2ncnc3cc4c(cc23)OCCOCCOCCO4)c1` [Icotinib]: the “cell viability z-score within plate” value in the assay with FLX1 turned out to be 0.676 ± 0.52. In addition, the “difference in log2 fold change” value in assay [1] is -0.163.
The corresponding values for `Nc1nc(N)c2nc(-c3cccc(O)c3)c(-c3cccc(O)c3)nc2n1` are 0.649 ± 0.23 and 0.117.
The like results for `COc1cc2ncnc(Nc3cccc(Cl)c3)c2cc1OC` [AG-1478 (Tyrphostin AG-1478)] were, in that order, -0.29 ± 0.52 and 0.0422.
The corresponding values for `COc1cc(OC)c(/C=C/S(=O)(=O)Cc2ccc(OC)c(NCC(=O)O)c2)c(OC)c1` are 0.00703 ± 0.25 and 0.2.
As for `O=C(Nc1ccc(-c2ccnc(Nc3ccc(N4CCOCC4)cc3)n2)cc1)C1CCCN1` (stereo not given), the “cell viability z-score within plate” value in the assay on FLX1 stood at 0.342 ± 0.56. Moreover, in assay [1], the “difference in log2 fold change” value was 0.201.
For the compound `O=C(O)c1ccc(-c2c[nH]c3ncc(-c4ccccc4)cc23)cc1C1CCCC1`, the “cell viability z-score within plate” value with FLX1 was -1.12 ± 1.1. In addition, the “difference in log2 fold change” value in assay [1] amounted to 0.0725.
The corresponding values for `CCc1cc(Nc2nccc(-c3c(-c4ccc(OC)c(C(=O)Nc5c(F)cccc5F)c4)nc4ccccn34)n2)c(OC)cc1N1CCC(N2CCN(S(C)(=O)=O)CC2)CC1` are 0.744 ± 0.54 and 0.164.
The like results for `CS(=O)(=O)N1CCN(Cc2cc3nc(-c4cccc5[nH]ncc45)nc(N4CCOCC4)c3s2)CC1` [Pictilisib (GDC-0941)] were, in that order, 1.08 ± 0.18 and -0.0931.
The like results for `Cc1ccc(NC(=O)c2ccc(CN3CCN(C)CC3)cc2)cc1Nc1nc(-c2cccnc2)cs1` [Masitinib (AB1010)] were, in that order, -1.52 ± 1.2 and 0.682.
As to `COc1ccc(-c2ccc3c(N4CCOC[C@@H]4C)nc(N4CCOC[C@@H]4C)nc3n2)cc1CO`, the “cell viability z-score within plate” value in the assay on FLX1 amounted to 0.926 ± 0.45. Besides, the “difference in log2 fold change” value in assay [1] was 1.55.
The corresponding values for `Cc1cnc(Nc2ccc(OCCN3CCCC3)cc2)nc1Nc1cccc(S(=O)(=O)NC(C)(C)C)c1` are -0.235 ± 0.43 and -0.00786.
On to `NC1(Cc2ccc(Cl)cc2)CCN(c2ncnc3[nH]ccc23)CC1`, for which, in the assay with FLX1, the “cell viability z-score within plate” value was -0.404 ± 1.4. The “difference in log2 fold change” value in assay [1] was 0.655.
`CN1CCN(Cc2ccc(-c3cnc4[nH]cc(-c5ccc6[nH]ccc6c5)c4c3)cc2)CC1`: the “cell viability z-score within plate” value with FLX1 was -0.36 ± 0.19. Further, in assay [1], the “difference in log2 fold change” value is -0.00541.
The corresponding values for `CCn1c(=O)c(-c2ccc(-c3cncs3)cc2Cl)cc2cnc(Nc3ccc(N4CCN(C)CC4)cc3)nc21` are 0.491 ± 0.12 and -0.943.
In the case of `Cn1sc(=O)n(Cc2ccccc2)c1=O`, in the assay on FLX1, the “cell viability z-score within plate” value amounted to 1.12 ± 0.94. Moreover, the “difference in log2 fold change” value in assay [1] was 0.221.
The corresponding values for `N#CC[C@H](C1CCCC1)n1cc(-c2ncnc3[nH]ccc23)cn1` are 0.242 ± 0.22 and 0.145.
The corresponding values for `Cc1csc(-c2nnc(Nc3ccc(Oc4ncccc4-c4ccnc(N)n4)cc3)c3ccccc23)c1` are -0.507 ± 1.2 and 0.188.
